Assays:
[1] = test system: Human papillomavirus type 1a protein E7 (residues 44-93); assay: small molecules binding HPV E7 44-93 – biochemical, small-molecule microarray, residues 44-93, 635 nm fluorescence, primary screen (AID 1108); conditions: fluorescence 635 nm, higher = more signal;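 also: E7 fragment applied at 1 µg/mL in TBST for 1 h at 4 C; score combines spot fluorescence with its signal to noise ratio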
[2] = hepatitis C replication reporter changes, two-sided – Huh7 cells, luciferase reporter, HCV replication inhibitor project, primary screen (AID 1109); conditions: Huh7 HCV replicon luciferase reporter, 48 h; higher = more signal;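 also: huh7 hepatoma cells harbouring a luciferase neomycin HCV replicon reporter; luciferase luminescence as measure of HCV replicon replication; test concentration not given here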
[3] = target: Left-right determination factor 2 (Homo sapiens) (UniProt O00292); assay: small molecules binding LEFTY2 protein – biochemical, small-molecule microarray, 635 nm fluorescence scan, primary screen (AID 1110); conditions: higher = more signal
Left-right determination factor 2 (Homo sapiens), sequence (O00292 whole entry, looked up): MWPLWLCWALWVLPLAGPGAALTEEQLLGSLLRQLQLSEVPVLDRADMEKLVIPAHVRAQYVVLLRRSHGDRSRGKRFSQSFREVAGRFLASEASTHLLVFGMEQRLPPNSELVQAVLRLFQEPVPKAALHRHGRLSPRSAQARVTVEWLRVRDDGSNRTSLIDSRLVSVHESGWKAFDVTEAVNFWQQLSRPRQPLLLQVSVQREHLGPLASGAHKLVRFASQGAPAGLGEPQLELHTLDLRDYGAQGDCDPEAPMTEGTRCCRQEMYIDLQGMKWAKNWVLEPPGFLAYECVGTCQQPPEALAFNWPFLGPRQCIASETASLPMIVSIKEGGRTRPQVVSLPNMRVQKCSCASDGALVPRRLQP

[4] = target: Calmodulin-1 (Homo sapiens) (UniProt P0DP23); assay: small molecules binding calmodulin-1 with EGTA – biochemical, small-molecule microarray, Cy5-labelled CALM1, profiling panel (AID 1111); conditions: Cy5-CALM1 binding fluorescence, higher = more signal;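 also: labelled calmodulin applied in Tris saline Tween buffer holding calcium plus EGTA and DTT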
[5] = target: Calmodulin-1 (Homo sapiens) (UniProt P0DP23); assay: small molecules binding Ca-loaded calmodulin-1 – biochemical, small-molecule microarray, Cy5-labelled CALM1, plus calcium, artefact control for SMM control-protein annotation, profiling panel (AID 1112); conditions: Cy5-CALM1 binding fluorescence, higher = more signal;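 also: score merges spot fluorescence with signal to noise from triplicate slides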
[6] = probe aWnt5a binding to arrayed compounds – biochemical, biotinylated probe, 635/667 nm fluorescence, primary screen (AID 1113); conditions: small-molecule microarray, higher = more signal;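 also: score merges 667 nm fluorescence intensity with signal-to-noise per printed feature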
[7] = probe aShh binding to arrayed compounds – biochemical, biotinylated probe, 635/667 nm fluorescence, primary screen (AID 1114); conditions: small-molecule microarray, higher = more signal;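 also: probe is biotin-labelled aShh protein from a stem cell growth factor screen; measures binding of labelled protein to compounds printed on the slide; score merges feature fluorescence at 667 nm with signal-to-noise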
[8] = probe aNog binding to arrayed compounds – biochemical, biotinylated probe, 635/667 nm fluorescence, primary screen (AID 1115); conditions: small-molecule microarray, higher = more signal;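 also: probe is biotinylated aNog protein used at 0.15 µg/mL for 1 h at 4 C; z-score combines 667 nm fluorescence of each spot with its signal to noise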
[9] = target: Torsin-1A-interacting protein 1 (Homo sapiens) (UniProt Q5JTV8); assay: compound microarray binding of lysate hLAP1 – cell lysate, small-molecule microarray, COS7 lysate, 635/667 nm fluorescence, primary screen (AID 1116); conditions: 635 nm fluorescence, higher = more signal
Torsin-1A-interacting protein 1 (Homo sapiens), sequence (Q5JTV8 whole entry, looked up): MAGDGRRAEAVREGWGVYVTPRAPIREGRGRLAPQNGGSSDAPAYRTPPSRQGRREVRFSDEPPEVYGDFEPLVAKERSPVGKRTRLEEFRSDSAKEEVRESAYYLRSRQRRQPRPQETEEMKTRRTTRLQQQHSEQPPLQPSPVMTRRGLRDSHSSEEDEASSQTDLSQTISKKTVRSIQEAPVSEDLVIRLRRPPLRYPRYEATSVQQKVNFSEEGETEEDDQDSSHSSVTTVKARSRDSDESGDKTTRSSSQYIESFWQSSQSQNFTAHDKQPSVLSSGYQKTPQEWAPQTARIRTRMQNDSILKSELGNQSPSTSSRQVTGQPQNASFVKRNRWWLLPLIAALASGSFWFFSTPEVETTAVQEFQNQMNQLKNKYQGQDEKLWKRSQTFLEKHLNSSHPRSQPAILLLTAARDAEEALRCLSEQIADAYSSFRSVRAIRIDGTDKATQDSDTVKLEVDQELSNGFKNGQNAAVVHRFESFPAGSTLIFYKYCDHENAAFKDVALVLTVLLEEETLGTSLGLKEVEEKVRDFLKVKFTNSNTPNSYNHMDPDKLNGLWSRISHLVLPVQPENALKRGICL

[10] = target: Alpha-bungarotoxin (Bungarus multicinctus) (UniProt P60615); assay: compounds binding labelled alpha-BTX control protein – biochemical, small-molecule microarray, Alexa647 label, 635/667 nm fluorescence, artefact control for SMM control protein annotation, profiling panel (AID 1117); conditions: alpha-BTX-A647 binding fluorescence, higher = more signal
Alpha-bungarotoxin (Bungarus multicinctus), sequence (P60615 whole entry, looked up): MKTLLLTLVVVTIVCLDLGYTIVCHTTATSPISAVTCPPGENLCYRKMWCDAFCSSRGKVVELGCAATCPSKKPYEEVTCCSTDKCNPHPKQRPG

Row | Compound | composite z-score [1] | z-score [2] | composite z-score [3] | composite z-score [4] | composite z-score [5] | composite z-score [6] | composite z-score [7] | composite z-score [8] | composite z-score [9] | composite z-score [10]
1 | CCN1C(=O)[C@H]2[C@H]3[C@H](O)[C@H](O)CC(=NOC[C@@H](O)COCc4ccco4)[C@H]3CC[C@H]2C1=O | 0.296 | -0.389 | 1.41 | -2.21 | -2.59 | -0.216 | -0.2 | -0.878 | -0.0551 | -0.441
2 | C=CC[C@@H]1C=C[C@H](ON=C2C[C@@H](O)[C@@H](O)[C@@H]3[C@@H]4C(=O)N(CC)C(=O)[C@@H]4CC[C@@H]23)[C@@H](CO)O1 | -0.573 | 0.0355 | 0.13 | -0.758 | -0.777 | -0.131 | 0.116 | 0.0541 | -0.164 | -1.03
3 | O=C1[C@H]2CCn3c(=O)n(Cc4cc5c(cc4Cl)OCO5)c(=O)n3[C@H]2[C@H](O)[C@@H]2O[C@H]12 | -0.552 | -1.94 | 0.269 | -0.806 | -0.697 | -0.295 | -0.237 | -0.492 | 0.054 | 0.389
4 | CC(C)(C)N1C(=O)[C@H]2[C@H]3[C@H](O)[C@H](O)CC(=NNC(=O)OCc4ccccc4)[C@H]3CC[C@H]2C1=O | 0.978 | -1.9 | 0.613 | -0.0736 | -0.313 | -0.107 | 0.0141 | 0.0516 | 0.522 | 0.613
5 | CCOC(=O)[C@H](Cc1ccccc1)NC(=O)CCC1CC(OC(=O)NCc2cccc3ccccc23)CC2(CCCC(COC(=O)NCc3ccc4c(c3)OCO4)O2)O1 (stereo not given in full) | 0.524 | 1.08 | 0.284 | -0.29 | -0.457 | -0.104 | 0.214 | -0.299 | 0.629 | -0.382
6 | CC(CCC(=O)OC[C@H]1O[C@H](C#Cc2ccccc2)C=C[C@@H]1Oc1ccc(C)cc1)=NO[C@H](C)c1cn([C@@H]2COC[C@H]2O)nn1 | -0.231 | -1.66 | 0.431 | -0.411 | -0.208 | -0.0512 | -0.138 | 0.354 | -0.465 | -0.493
7 | COc1ccc(O[C@H]2C=C[C@@H](c3ccccc3)O[C@@H]2CON=C(C)CCN2CCCc3nc(C)c(C)cc32)cc1 | 1.09 | -2.04 | 0.597 | 0.284 | -0.425 | -0.0869 | -0.0769 | -0.158 | 0.358 | 0.651
8 | O=C1C2=CC[C@H]3C(=O)N(Cc4ccccc4)C(=O)[C@H]3[C@H]2[C@H](O)[C@@H]2O[C@H]12 | -0.695 | -5.09 | 0.101 | -0.476 | -0.65 | -0.129 | -0.0553 | -0.158 | 0.237 | 0.0012
9 | CON=C(C)CCC(=O)OC[C@H]1O[C@H](C#Cc2ccccc2)C=C[C@@H]1Oc1ccc(C)cc1 | 0.247 | -3.53 | 0.395 | -0.118 | -0.545 | -0.0924 | -0.0709 | 0.0369 | 0.571 | 0.35
10 | COC(=O)[C@@H]1CC[C@H](C)[C@@H](c2ccc(Br)cc2)N1C[C@H](O)CN=[N+]=[N-] | 0.0343 | -0.0104 | 0.346 | 0.0364 | 0.123 | 0.14 | -0.0243 | -0.183 | -0.133 | 0.426
11 | CCOC(=O)[C@H](CC(C)C)NC(=O)CCC1CC(OC(=O)NCCc2ccc(F)cc2)CC2(CCCC(COC(=O)NCc3cccc4ccccc34)O2)O1 (stereo not given in full) | 0.548 | -0.893 | 0.824 | 0.239 | -0.364 | -0.156 | -0.237 | -0.497 | 0.219 | 0.0466
12 | CC(C)=CCCC(C)=CCON=C1C[C@@H](O)[C@@H](O)[C@@H]2[C@@H]3C(=O)N([C@@H](C)c4ccccc4)C(=O)[C@@H]3CC[C@@H]12 | 0.257 | 0.0308 | 0.898 | -0.544 | -0.406 | -0.012 | -0.289 | -0.247 | 0.222 | 0.551
13 | COC(=O)CC=C[C@@H](C)[C@@H](C=NOC(C)CN1CCCCc2nc(C)c(C)cc21)NS(=O)(=O)c1ccc(C)cc1 (stereo not given in full) | 0.241 | 0.0814 | 0.614 | -0.344 | -1.27 | -0.158 | 0.0144 | 0.0567 | 0.0017 | 0.363
14 | COC(=O)CC=C[C@@H](C)[C@@H](C=NOC[C@@H](O)[C@H]1O[C@@H]2OC(C)(C)O[C@@H]2[C@H]1O)OC | 0.416 | -0.594 | 0.638 | -0.139 | -0.565 | -0.012 | -0.0035 | -0.234 | 0.422 | 0.265
15 | CC1(C)O[C@H]2O[C@H]([C@H](O)CON=C3[C@H]4CCn5c(=O)n(-c6ccccc6)c(=O)n5[C@H]4[C@H](O)[C@@H]4O[C@H]34)[C@H](O)[C@H]2O1 | -1.32 | -0.0374 | 0.257 | 0.759 | 0.118 | -0.0748 | -0.501 | 0.222 | -0.144 | 0.168
16 | CCOC(=O)CCN1C(=O)[C@H]2[C@H]3[C@H](O)[C@H](O)CC(=NNC(=O)OCc4ccccc4)[C@H]3CC[C@H]2C1=O | -0.994 | 0.283 | 0.863 | -1.01 | -1.23 | -0.0045 | -0.138 | -0.0091 | 0.264 | -0.245
17 | C#CCCCON=C1C[C@@H](O)[C@@H](O)[C@@H]2[C@@H]3C(=O)N(CC)C(=O)[C@@H]3CC[C@H]12 | 0.51 | -0.0718 | 0.278 | -0.0398 | -0.304 | -0.089 | -0.307 | -0.353 | 0.779 | 0.573
18 | CCOC(=O)[C@H](Cc1ccccc1)NC(=O)CCC1CC(OC(=O)NCc2cccc3ccccc23)CC2(CCCC(COC(=O)NCCOc3ccccc3)O2)O1 (stereo not given in full) | 1.35 | -0.795 | 0.628 | 0.653 | -0.378 | -0.176 | -0.493 | -0.347 | 0.166 | 0.594
19 | CC(C)[C@@H](OCc1ccccc1)[C@H](C)C=NO[C@H](C)c1cn([C@@H]2COC[C@H]2O)nn1 | 1.27 | -1.16 | 0.542 | -0.219 | -0.407 | -0.0832 | -0.206 | -0.198 | 0.296 | 0.586
20 | CC(C)CON=C1[C@H]2CCn3c(=O)n(C)c(=O)n3[C@H]2[C@H](O)[C@@H]2O[C@H]12 | 0.274 | 0.104 | 0.494 | -0.0875 | -0.609 | -0.127 | 0.0796 | -0.232 | 0.18 | 0.255
21 | Cc1ccc(S(=O)(=O)N[C@@H]2COC(=O)CC=C[C@@H](C)[C@H](NS(=O)(=O)c3ccc(C)cc3)COC(=O)[C@H](C)NC(=O)CC=C[C@H]2C)cc1 | -1.64 | 0.311 | 0.846 | -0.683 | -0.951 | -0.194 | -0.221 | 0.122 | -0.123 | -0.621
22 | COC(=O)[C@H](Cc1ccccc1)NC(=O)[C@@H](C)CO | -0.0054 | -0.499 | 0.597 | -0.597 | -0.32 | -0.034 | 0.214 | 0.376 | 0.763 | 0.0296
23 | O=C1[C@H]2[C@H]3[C@H](O)[C@H](O)CC(=NOCc4ccccc4)[C@H]3CC[C@H]2C(=O)N1C1CCCCC1 | 0.656 | 0.409 | 0.531 | 0.55 | 0.158 | -0.0572 | 0.0754 | 0.165 | -0.106 | 1.01
24 | COc1ccc(COC(=O)NN=C2C[C@@H](O)[C@@H](O)[C@@H]3[C@@H]4C(=O)N([C@@H](C)c5ccccc5)C(=O)[C@@H]4CC[C@@H]23)cc1 | -0.372 | 0.426 | 0.609 | -0.213 | -0.392 | -0.169 | 0.0121 | -0.288 | 0.51 | 0.0288
